# PKM2 act = qHTS Assay for Activators of Human Muscle isoform 2 Pyruvate Kinase; Pyruvate kinase PKM (Homo sapiens), P14618; purified PKM2, Kinase-Glo ATP luminescence, activation; response scale: 0% is enzyme alone, no compound; Potency, µM (top dose mostly 57.5 µM), actives largely listed as activators; 260,000 tested, 0.34% active; note: nearly all actives have a fitted effect of over 55% in size
# Target sequence (P14618 whole entry, looked up, canonical isoform): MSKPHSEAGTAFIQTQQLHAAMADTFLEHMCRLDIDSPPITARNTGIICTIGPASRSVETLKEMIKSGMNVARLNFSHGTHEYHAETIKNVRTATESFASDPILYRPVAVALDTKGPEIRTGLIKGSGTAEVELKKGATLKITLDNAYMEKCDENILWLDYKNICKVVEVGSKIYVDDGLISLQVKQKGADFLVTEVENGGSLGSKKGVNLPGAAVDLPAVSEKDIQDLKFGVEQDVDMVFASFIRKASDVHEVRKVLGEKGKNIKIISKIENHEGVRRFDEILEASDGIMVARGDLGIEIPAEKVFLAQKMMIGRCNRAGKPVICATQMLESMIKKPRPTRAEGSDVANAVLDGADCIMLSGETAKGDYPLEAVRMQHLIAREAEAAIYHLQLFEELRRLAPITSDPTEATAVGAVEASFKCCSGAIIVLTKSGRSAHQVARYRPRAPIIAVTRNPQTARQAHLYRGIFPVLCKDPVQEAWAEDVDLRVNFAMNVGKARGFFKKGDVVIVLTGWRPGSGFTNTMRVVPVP
#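 Purified hPK-M2 (>95%) run at intermediate activity with 0.1 mM ADP and 0.5 mM PEP in 50 mM imidazole pH 7.2, KCl, MgCl2; 1 h room temperature. ATP formed read by Kinase-Glo luminescence; normalized to uninhibited and no-enzyme controls.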
# Pin1 inh = qHTS Assay to Find Inhibitors of Pin1; Potency, µM (doses to about 115 µM), actives largely listed as inhibitors; 390,000 tested, 0.009% active; Peptidyl-prolyl cis-trans isomerase NIMA-interacting 1 (Homo sapiens), Q13526; AID 504891, 2011; Pin1 FP peptide displacement, HiFluor488, 10 min; active = well fitted inhibition curve with a large enough effect in the polarisation, with a control signal flat, not every such curve was filed as active; inconclusive = small, poorly fitted or top-dose-only effect, or effect the other way, or a change in a side signal; inactive = no such curve, though single readings can be large or run the other way; the % refers to the polarisation
# Target sequence (Q13526 whole entry, looked up): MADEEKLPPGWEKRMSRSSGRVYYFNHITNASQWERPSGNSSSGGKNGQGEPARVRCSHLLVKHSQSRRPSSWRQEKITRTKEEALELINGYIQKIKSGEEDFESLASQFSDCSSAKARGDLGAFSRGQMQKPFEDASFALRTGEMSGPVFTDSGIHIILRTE
# PTAP TSG101 blk = qHTS Assay for Iinhibitors of HIV-1 Budding by Blocking the Interaction of PTAP/TSG101; AID 493005, 2010; Potency, µM (series often up to 115 µM), actives largely listed as inhibitors; Fluorescence polarization, FITC-PTAP peptide / Tsg101 binding; 340,000 tested, under 10 active; active = well fitted inhibition curve with a large enough effect in the main read-out, with a control signal flat, not every such curve was filed as active; inconclusive = small, poorly fitted or top-dose-only effect, or effect the other way, or a change in a side signal; inactive = no such curve, though single readings can be large or run the other way
#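 Fluorescence polarization binding of Tsg101 binding domain (10 uM final) to FITC-labeled PTAP peptide (50 nM final) in HEPES pH 7.5 buffer with NaCl, Tween 20, EDTA, TCEP. Compounds added before peptide; binding 20 min at RT.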
# AT treatment = qHTS Assay for Identifying a Potential Treatment of Ataxia-Telangiectasia; F2112 A-T fibroblasts, KAP-1 phosphorylation AlphaLISA; neocarzinostatin DNA damage 30 min before lysis; Potency, µM (top dose mostly 57.5 µM), hits mostly activators; 320,000 tested, 0.19% active; note: nearly all actives have a fitted effect of over 45% in size
#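 hTERT-immortalized A-T patient fibroblasts (F2112), 500 cells/well in OPTI-MEM, 1% FBS, got compounds for 60 min, then NCS for 30 min at 37C. Lysates were then assayed for phospho-KAP-1 by AlphaLISA (anti-pKAP1 donor, anti-KAP1 acceptor beads), 6 hr at 25C.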
# Hits are given with their value; – = inactive; ? = inconclusive; · = no result given. In the library only some 0.39% were active in any assay of this set; here they are far more common. Unless noted, calls come from the whole dose curve; as a rule, active = well fitted activation curve with a large enough effect; inconclusive = small, poorly fitted or top-dose-only effect; inactive = no such curve, though single readings can be large or run the other way.
SMILES,PKM2 act,Pin1 inh,PTAP TSG101 blk,AT treatment
COC(=O)c1ccc(NC(=O)Cc2ccc(F)cc2)cc1,–,–,–,–
CN1C(=O)Cc2cc(S(=O)(=O)NCc3cccs3)ccc21,?,–,–,–
CC(=O)N(C1=C(Cl)C(=O)c2ccccc2C1=O)C1CCCCC1,3.5µM,–,–,–
COc1ccc(-c2oc3cccnc3c2/C=C/c2ccc(OC)c(OC)c2)cc1,–,–,–,28µM
COc1ccc(C2Nc3ccccc3C(=O)N2Cc2ccccc2)cc1COc1ccc(Cl)cc1 (stereo not drawn),·,–,·,·
c1ccc2c(c1)ncn2Cc1nnc2sc(-c3ccc4c(c3)OCO4)nn12,11µM,?,–,–
CN1CCN(c2cccc(Nc3nn4c(=O)c5ccc(C(F)(F)F)cc5nc4s3)c2)CC1,·,–,·,·
COc1ccc2sc(-c3ccc(SC)cc3)c(C#CC(C)(C)O)c2c1,·,–,–,?
Cc1nc(CN(C)c2ncnc3cc(-c4ccc5c(c4)OCO5)ccc23)cs1,·,–,·,·
Cc1cc(C)n2cc(CSc3nnnn3-c3ccc(Cl)cc3)nc2n1,16µM,–,–,–
Oc1ccccc1C1=NN(c2ccccc2)C(c2ccc(F)cc2)C1 (stereo not drawn),·,–,–,–
N=c1c2c(ccn1CCc1ccccc1)Oc1ccc3ccccc3c1C2c1ccccc1 (stereo not drawn),·,–,·,·
CC(=O)N(c1ccccc1C)C1CCCC1,–,–,–,–
COc1cccc(CNC(=O)C2CCN(S(=O)(=O)c3ccccc3)CC2)c1,25µM,–,–,–
CCC12CN(C(=O)c3ccc(OC)cc3)CC(CC)(CN(C(=O)c3ccc(OC)cc3)C1)C2=O,–,–,–,–
c1csc(CSc2nnc3sc4ccccc4n23)c1,16µM,–,–,·
CCOC(=O)C1CCN(c2nc(N)c3c(N)nc(SCC(=O)O)cc3c2C#N)CC1,10µM,?,–,–
O=C(/C=C/c1cccs1)N1CCC2(CC1)Oc1ccc(F)cc1C(=O)C21CC(c2ccccc2)=NO1 (stereo not drawn),–,–,–,3.2µM
O=S(=O)(Nc1nccs1)c1ccc(NS(=O)(=O)c2cccs2)cc1,4.5µM,–,–,–
O=C(OCc1ccc2c(c1)OCO2)c1ccc(S(=O)(=O)N2CCCC2)cc1,8.9µM,–,–,–
O=C1NN(c2ccccc2)C(=O)/C1=C\c1ccccc1OCC(=O)N1CCOCC1,10µM,?,–,–
CC(=O)/C=C/c1ccccc1Oc1c(F)c(F)nc(F)c1F,·,–,–,31.6µM
Cc1ccc(-c2nc3cnccn3c2Nc2ccc3c(c2)OCO3)o1,10µM,–,–,–
N#C/C(=C/c1ccc(F)cc1)C(N)=S,–,–,–,3.5µM
CCCn1nc(NC(=O)C2CCCO2)c2cc3ccc(C)cc3nc21 (stereo not drawn),–,–,–,25µM
SMILES,PKM2 act,Pin1 inh,PTAP TSG101 blk,AT treatment
Cc1ccc(-c2cc(-c3ccc4c(c3)OCO4)c(C#N)c(N)n2)o1,10µM,–,–,–
Cc1c(P(=S)(c2ccccc2)c2ccccc2)c2ccccc2n1C/C=C/c1ccccc1,·,–,·,·
COc1ccc(C2c3ccc4ccccc4c3Oc3ncn(CCCO)c(=N)c32)cc1OC (stereo not drawn),–,–,–,40µM
CCOC(=O)c1c(-c2ccccc2)csc1NC(=O)CSc1ccccc1,–,–,–,–
Cn1nnnc1Sc1ncnc2scc(-c3ccccc3F)c12,·,–,·,·
Cc1cc(C)n2cc(CSc3nnnn3-c3ccccc3)nc2n1,8.9µM,–,–,–
Fc1ccc(C2CC(c3cccs3)=NN2c2ccccc2)cc1 (stereo not drawn),–,–,–,31.6µM
COc1ccc(OCc2nnnn2-c2ccccc2)cc1,–,–,–,–
CCCN1CNC(=S)N(c2ccccc2OC)C1,–,–,–,–
CCN1C(=O)c2cccc3c(N)ccc(c23)C1=O,·,?,?,39.8µM
COc1cccc(Cn2ncc3c4sc(C)cc4n(C)c3c2=O)c1,·,–,·,·
O=C(Nc1ccc2c(c1)OCCO2)c1ccccc1F,–,–,–,–
N#Cc1cccc(OC2=NS(=O)(=O)c3ccccc32)c1,·,–,·,·
On1c(-c2ccccc2Cl)nc2ccccc21,–,–,–,–
O=c1c(C(c2ccc(Cl)cc2)c2c(O)nc3n(c2=O)CCCS3)c(O)nc2n1CCCS2,–,–,–,32µM
COc1cccc(OC)c1C(=O)NC(=O)Nc1c(C)cccc1C,·,–,–,3.5µM
Cc1cc2c(cc1S(=O)(=O)Nc1cccc(F)c1)n(C)c(=O)c(=O)n2C,2µM,–,–,–
COc1ccc(C2c3ccc4ccccc4c3Oc3ncn(CCO)c(=N)c32)cc1OC (stereo not drawn),·,–,–,–
CC(=O)NCCc1nc2cc(NS(=O)(=O)c3ccc(Cl)cc3)ccc2n1C,–,–,–,–
Cc1ccc(CN(Cc2cccnc2)C(=O)CN2C(=O)COc3ccccc32)o1,28µM,–,–,–
CC(=O)c1cccc(NC(=O)c2cccc(S(=O)(=O)N(C)C)c2)c1,–,–,–,–
O=S(=O)(c1ccc(F)c(F)c1)N1CCN(Cc2ccc3c(c2)OCO3)CC1,–,–,–,–
Clc1ccc(C(c2ccccc2Cl)C(Cl)Cl)cc1 (stereo not drawn),·,?,–,28µM
COc1ccc2sc(-c3ccc(N(C)C)cc3)c(C#CC(C)(C)O)c2c1,·,?,–,32µM
O=C(OCC#CCSc1nnc(-c2cccc3ccccc23)o1)c1sc2ccccc2c1Cl,·,–,·,·
SMILES,PKM2 act,Pin1 inh,PTAP TSG101 blk,AT treatment
COC(=O)N1C(=O)[C@](CC(C)C)(c2ccccc2)N1C(=O)OC,–,–,–,–
CCC12CN(C(=O)c3ccc([N+](=O)[O-])cc3)CC(CC)(CN(C(=O)c3ccc([N+](=O)[O-])cc3)C1)C2=O,–,–,–,7.1µM
CNC(=S)N1N=C(c2ccc(Br)cc2)CC1c1ccc(OC)cc1 (stereo not drawn),?,–,–,–
C=C(C)n1c(=O)n(Cc2ccc(C)cc2)c2ccccc21,·,–,–,–
NC(=O)N1CCN(c2nc(-c3ccc(Br)cc3)cs2)CC1,·,–,·,·
COc1ccc2sc(-c3ccc(SC)cc3)c(C#CCO)c2c1,·,–,–,–
CCN(CC)CC(O)Cn1c(-c2ccccc2Cl)nc2ccccc21 (stereo not drawn),–,–,–,16µM
Cc1ccc(N(Cc2cc3ccc(C)cc3[nH]c2=O)S(C)(=O)=O)c(C)c1,22µM,–,–,–
CCCn1nc(NC(=O)C2CCCO2)c2cc3cc(C)ccc3nc21 (stereo not drawn),–,–,–,–
CCOc1ccc(S(=O)(=O)N2CCN(C(=S)NCc3ccco3)CC2)cc1,14µM,–,–,–
Cn1cccc1/C=C(/C#N)C(N)=S,–,–,–,–
COc1cc2nc(/C=C/c3cc(OC)c(OC)c(OC)c3)sc2cc1SC,–,?,–,–

# High-throughput results as filed in PubChem.
